Compound activity: PubChem BioAssay, National Center for Advancing Translational Sciences (NCATS)
Compounds with a hit are over-represented: about 17% of the library has one in this group of screens.
TDP1 cell CPT = growth inhibition of DT40 Tdp1-/-;hTDP1 cells with camptothecin (screen for TDP1 inhibitors); chicken DT40 Tdp1-/-;hTDP1 cells + 20 nM CPT, ATP luminescence, 48 h; Potency, µM (series often up to 46.2 µM), for the others: at the top dose activity change, negative = growth inhibition, actives largely listed as inhibitors; 420,000 compounds, 12% hits; further: on the % scale 0 is the no-effect control and ±100 the full control effect; nearly all actives have a fitted effect of over 55% in size
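Chicken DT40 Tdp1-/- cells complemented with human TDP1, 400 cells/well, exposed to compounds plus 20 nM camptothecin for at least 48 h at 37 C; viability read as ATP content by CellTiter-Glo luminescence.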
TGFb inhibitor = blocks TGF-b signaling; HepG2 CAGA-GFP TGF-b/SMAD3 reporter, GFP fluorescence, 18 h; TGF-beta stimulated, 500 pg/mL final; Potency, µM (titrated, usually from 46.1 µM), for inactives: at the top dose activity, negative = inhibition, hits mostly inhibitors; 410,000 compounds, 1.2% hits; further: on the % scale 0 is the no-effect control and ±100 the full control effect; nearly all actives have a fitted effect of over 65% in size
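Per well, imaged GFP fluorescence of HEPG2 CAGA-GFP cells gives the signal; cells get compound, then TGF-beta (500 pg/mL final), 18 h at 37 degrees C; %Activity versus -TGF-beta and +DMSO controls.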
S2 tox = cell viability loss in ATXN counter-screen. S2 cells (HEK-293 line with an ATXN2-luciferase reporter) viability, CellTiter-Fluor protease fluorescence, 24 h. 400,000 compounds, 0.49% hits. Potency, µM (highest dose often 56.7 µM), hits mostly cytotoxic. AID 651635; further: nearly all actives have a fitted effect of over 40% in size
ATXN2 expr inh = inhibitors of ATXN2 expression. Potency, µM (top dose mostly 57 µM), inactives show top-dose activity change, negative = inhibition, usual class: inhibitors. AID 1745845. HEK-293 ATXN2-luciferase reporter, luminescence, 24 h. 360,000 compounds, 0.72% hits; further: on the % scale 0 is the no-effect control and ±100 the full control effect; nearly all actives have a fitted effect of over 55% in size
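qHTS (up to 57 uM final) was run with 24 h compound exposure of reporter cells at 37 °C. Each well was multiplexed: SteadyGlo luminescence measured ATXN2-luciferase expression after a fluorogenic Gly-Phe-AFC viability readout (25 uM final).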
HepG2 viability = counter-screen for TGF-b inhibitors: cytotoxicity in HepG2 cells. HepG2 CAGA-GFP viability, ATP luminescence, 18 h. Potency, µM (doses to about 46.1 µM), for inactives: at the top dose activity change, negative = cytotoxicity, most hits filed as cytotoxic. 410,000 compounds, 0.76% hits. AID 588856
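HepG2 CAGA-GFP cells (1000/well, DMEM with 1% FBS) received compound, then TGF-beta at 500 pg/mL final, and were incubated 18 hours at 37 degrees C. Viability was read by CellTiter-Glo luminescence. Media-only wells were set as complete cell-killing and DMSO as no toxicity.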
DT40 TDP1 no CPT = qHTS for Inhibitors of human tyrosyl-DNA phosphodiesterase 1 (TDP1): qHTS in cells in absence of CPT; DT40 Tdp1-/- hTDP1 cells, no CPT, ATP luminescence, 48 h; Potency, µM (top dose mostly 46.2 µM), inactives show at the highest dose activity change, negative = growth inhibition, actives largely listed as inhibitors; 420,000 compounds, 15% hits; AID 686978, 2013; further: on the % scale 0 is the no-effect control and ±100 the full control effect; nearly all actives have a fitted effect of over 55% in size
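Stably hTDP1-transfected Tdp1-null chicken DT40 cells were treated with library compounds minus camptothecin and grown for at least 48 hr at 37 °C, after which cellular ATP was quantified by luminescence.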
Numbers without * were called inactive; i = inactive; ? = inconclusive; nt = no result given; [ ] = remark or other dose. The call rests on the fitted dose curve; in most records, active means well fitted curve in the direction sought with a large enough effect; inconclusive means small, poorly fitted or top-dose-only effect, or another doubt; inactive means no such curve, though single readings can be large; an effect the other way counts as inactive or inconclusive. Potency means the concentration at half of the fitted maximal effect.

SMILES | TDP1 cell CPT | TGFb inhibitor | S2 tox | ATXN2 expr inh | HepG2 viability | DT40 TDP1 no CPT
COc1ccc(-c2cn3cccnc3n2)cc1NC(=O)COc1ccccc1 | 21µM* | ? | nt | nt | -63% | 13µM*
Cc1ccc(NC(=O)NCCOCCn2c(=O)oc3ccccc32)c(C)c1 | 4.6µM* | -21% | i | -12% | -12% | 5.8µM*
COc1ccc(S(=O)(=O)N2CCN(c3ccc(Cl)c(Cl)c3)CC2)c2ccccc12 | nt | -6% | i | -20% | -22% | nt
Cc1ccc(NC(=O)COc2cccc(Oc3ccccc3)c2)cc1S(=O)(=O)N1CCOCC1 | ? | ? | ? | -23% | -9% | ?
COC(=O)[C@@H]1CCCN1C(=O)c1c(OC)cc(=O)n2c1CCN(Cc1ccc3cccnc3c1)CC2 | 0% | nt | i | nt | nt | -4%
O=S(=O)(O)c1cc(O)c2c(O)c(N=Nc3cc(Cl)ccc3O)c(S(=O)(=O)O)cc2c1 | 18µM* | -20% | 8.9µM* | ? | -31% | 18µM*
COCCCNS(=O)(=O)c1ccc2[nH]c3c(c2c1)CCCCC3 | -50% | -21% | i | nt | -18% | ?
CN(C1CCCCC1)S(=O)(=O)c1ccc(NC(=O)C2CCCCC2)cc1 | 16µM* | ? | i | 2% | -14% | 21µM*
O=C(NCc1ccc(F)cc1)c1cc(C2CCCN(S(=O)(=O)c3ccccc3)C2)on1 (centres undefined) | ? | 24% | i | -7% | -4% | 16µM*
C=CCc1cccc(Cl)c1OCCCNC1CCCC1 | 23µM* | 0% | ? | nt | -33% | 18µM*
CNc1nc(NCc2ccco2)c2ccccc2n1 | 10µM* | 2.8µM* | nt | nt | -39% | 16µM*
CCCCCn1c(=O)[nH]c2cc(C(=O)NCc3ccc4c(c3)OCO4)ccc2c1=O | -9% | 9% | i | -10% | -26% | -16%
Cc1ccc(OCCNC(=O)Cc2ccc(S(=O)(=O)N3CCOCC3)s2)cc1 | -16% | 1% | i | -10% | 7% | -26%
Cc1csc(NC(=O)C(NC(=O)c2ccccc2F)C(C)C)n1 (centres undefined) | ? | 1% | i | -3% | -6% | 21µM*
CCC1(CC)NC(=O)N(CC(=O)Nc2ccc(-n3cnnn3)cc2)C1=O | -3% | -6% | i | nt | -14% | -4%
Cc1ccc2c(C)nc(Nc3nc(CSc4nc5ccccc5s4)cc(=O)[nH]3)nc2c1 | ? | -2% | i | -17% | 1% | 5.2µM*
CCCC(=O)n1nc(-c2ccc(OC)cc2)nc1N | -23% | 17% | i | -14% | -13% | -13%
CCc1nc(SCC(=O)c2ccccc2)c2ccccc2n1 | ? | -3% | i | 0% | -19% | 13µM*
Cn1c(=O)[nH]c(=O)c2c1nc(SCC(O)CCl)n2Cc1ccccc1 (centres undefined) | 12µM* | -1% | i | -8% | 1% | ?
CCOC(=O)Nc1oc2ccccc2c(=O)c1C | 0% | 13% | i | 17% | -5% | -5%
O=C(c1ccc(OC2CCN(Cc3ccc(F)cc3)CC2)cc1)N1CCCC1 | -14% | -7% | i | nt | -8% | -22%
COc1cc(OC)c(Cl)cc1N | ? | ? | i | -9% | -21% | 16µM*
CCN(CC)S(=O)(=O)c1cccc(NC(=O)COc2ncnc3sccc23)c1 | ? | -19% | i | -11% | -6% | 16µM*
O=C1C(c2ccc(F)cc2)N(CCc2ccccc2)C(=O)CN1C1CCCCCC1 (centres undefined) | ? | 0% | nt | nt | -3% | 13µM*
c1ccc2c(Cn3ccnc3)cccc2c1 | -16% | -3% | i | -22% | -6% | -5%
SMILES | TDP1 cell CPT | TGFb inhibitor | S2 tox | ATXN2 expr inh | HepG2 viability | DT40 TDP1 no CPT
O=C(Nc1cc(C(F)(F)F)ccc1Cl)c1cccc(N2C(=O)CCC2=O)c1 | 12% | 0% | i | -8% | -31% | -2%
CS(=O)(=O)c1ccc(C(=O)OCC(=O)N2CCc3ccccc32)cc1[N+](=O)[O-] | 3.5µM* | ? | nt | nt | -12% | 4µM*
COc1ccccc1-c1cc(-c2ccccc2)nc(SCC(=O)O)c1C#N | ? | 7% | i | -29% | 3% | 1%
Cc1cc(N2CCCCC2C)nc(-c2ccccc2O)n1 (centres undefined) | 23µM* | -34% | i | 3% | -25% | 21µM*
CCCn1nc(C(=O)Nc2nc3ccccc3[nH]2)c2ccccc2c1=O | ? | -3% | i | -23% | -11% | 16µM*
Cc1nn(-c2ccccc2)c(C)c1C(=O)OCC(=O)Nc1ccccc1 | ? | 2% | i | 37% | -13% | -27%
Cc1cc(NC(=O)c2ccccc2F)on1 | 13µM* | 2% | i | 23% | -3% | 3%
O=C(O)CCCC[P+](c1ccccc1)(c1ccccc1)c1ccccc1 | nt | nt | i | 10% | nt | nt
Cn1c(=O)c2c(ncn2CC(=O)OCC(=O)c2ccc(Cl)cc2)n(C)c1=O | -1% | -7% | i | -5% | -7% | 0%
CC(=O)COC(=O)C1=NN(c2ccccc2)C(=O)CC1 | -1% | 18% | i | 2% | 14% | -2%
CCC(C)NCCOc1ccc(C(C)(C)c2ccccc2)cc1 (centres undefined) | ? | -3% | ? | -31% | -20% | 16µM*
COc1ccc(NC(=O)N2CCCC2C(=O)NCc2cccs2)cc1 (centres undefined) | -5% | ? | i | -7% | -26% | 0%
C[C@H]1CN([C@@H](C)CO)S(=O)(=O)c2ccc(C#CC(C)(C)O)cc2O[C@H]1CN(C)Cc1ccccc1 | 18µM* | -15% | i | -23% | -43% | 23µM*
COC(=O)c1nccc2c1[nH]c1ccccc12 | ? | -1% | i | 6% | -23% | 23µM*
Cc1cccc(Cn2cc3c(=O)n(CC(=O)Nc4cccc(C)c4C)nc-3c3cc(F)ccc32)c1 | -2% | -9% | i | 12% | -22% | -25%
CC(C)N1C(=O)S/C(=C/c2ccc(Sc3nc4ccccc4[nH]3)o2)C1=O | 15µM* | 20µM* | i | ? | -19% | 10µM*
